Test [1] has as its system Human papillomavirus type 1a protein E7 (residues 44-93). Description: small molecules binding HPV E7 44-93 – biochemical, small-molecule microarray, residues 44-93, 635 nm fluorescence, primary screen (AID 1108).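 Further: E7 fragment applied at 1 µg/mL in TBST for 1 h at 4 C; score combines spot fluorescence with its signal to noise ratio.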 As to conditions: fluorescence 635 nm, higher = more signal.
Test [2] is described as follows: hepatitis C replication reporter changes, two-sided – Huh7 cells, luciferase reporter, HCV replication inhibitor project, primary screen (AID 1109).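 Further: huh7 hepatoma cells harbouring a luciferase neomycin HCV replicon reporter; luciferase luminescence as measure of HCV replicon replication; test concentration not given here.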 The conditions noted are these: Huh7 HCV replicon luciferase reporter, 48 h; higher = more signal.
For test [3], the target named is Left-right determination factor 2 (Homo sapiens) (UniProt O00292). Put plainly: small molecules binding LEFTY2 protein – biochemical, small-molecule microarray, 635 nm fluorescence scan, primary screen (AID 1110). As to conditions: higher = more signal.
Test [4] addresses Calmodulin-1 (Homo sapiens) (UniProt P0DP23). Description: small molecules binding calmodulin-1 with EGTA – biochemical, small-molecule microarray, Cy5-labelled CALM1, profiling panel (AID 1111).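 Further: labelled calmodulin applied in Tris saline Tween buffer holding calcium plus EGTA and DTT.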 As to conditions: Cy5-CALM1 binding fluorescence, higher = more signal.
For test [5] the target is unchanged. Put plainly: small molecules binding Ca-loaded calmodulin-1 – biochemical, small-molecule microarray, Cy5-labelled CALM1, plus calcium, artefact control for SMM control-protein annotation, profiling panel (AID 1112).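 Further: score merges spot fluorescence with signal to noise from triplicate slides.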 As to conditions: Cy5-CALM1 binding fluorescence, higher = more signal.
Test [6] in a line: probe aWnt5a binding to arrayed compounds – biochemical, biotinylated probe, 635/667 nm fluorescence, primary screen (AID 1113).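 Further: score merges 667 nm fluorescence intensity with signal-to-noise per printed feature.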 As to conditions: small-molecule microarray, higher = more signal.
Test [7] is described as follows: probe aShh binding to arrayed compounds – biochemical, biotinylated probe, 635/667 nm fluorescence, primary screen (AID 1114).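 Further: probe is biotin-labelled aShh protein from a stem cell growth factor screen; measures binding of labelled protein to compounds printed on the slide; score merges feature fluorescence at 667 nm with signal-to-noise.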 As to conditions: small-molecule microarray, higher = more signal.
The nature of test [8]: probe aNog binding to arrayed compounds – biochemical, biotinylated probe, 635/667 nm fluorescence, primary screen (AID 1115).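 Further: probe is biotinylated aNog protein used at 0.15 µg/mL for 1 h at 4 C; z-score combines 667 nm fluorescence of each spot with its signal to noise.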 The conditions noted are these: small-molecule microarray, higher = more signal.
Test [9] has as its target Torsin-1A-interacting protein 1 (Homo sapiens) (UniProt Q5JTV8). Description: compound microarray binding of lysate hLAP1 – cell lysate, small-molecule microarray, COS7 lysate, 635/667 nm fluorescence, primary screen (AID 1116). The conditions noted are these: 635 nm fluorescence, higher = more signal.
Test [10] deals with Alpha-bungarotoxin (Bungarus multicinctus) (UniProt P60615). Put plainly: compounds binding labelled alpha-BTX control protein – biochemical, small-molecule microarray, Alexa647 label, 635/667 nm fluorescence, artefact control for SMM control protein annotation, profiling panel (AID 1117). As to conditions: alpha-BTX-A647 binding fluorescence, higher = more signal.
A further test has as its target Albumin (Bos taurus) (UniProt P02769). Put plainly: compounds binding labelled BSA control protein – biochemical, small-molecule microarray, Alexa647 label, 635/667 nm fluorescence, artefact control for SMM control protein annotation, profiling panel (AID 1118).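 Further: score merges 667 nm emission intensity and signal-to-noise per printed compound spot.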 As to conditions: BSA-A647 binding, fluorescence 635 nm, higher = more signal.
A short description of test [11]: probe aXIP binding to arrayed compounds – biochemical, NeuroSMM set, 635/667 nm fluorescence, primary screen (AID 1119).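 Further: probe is the protein aXip251-270 applied at 1 µg/mL to compound-printed slides; binding of probe to printed compounds measured as 667 nm fluorescence plus signal to noise.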 The conditions noted are these: small-molecule microarray, higher = more signal, called active from +8 up or from −8 down.
The nature of test [12]: probe aNOTCH3 binding on compound microarray – biochemical, small-molecule microarray, 635/667 nm fluorescence, primary screen (AID 1120).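 Further: probe is a biotin-tagged antibody raised against NOTCH3 rather than NOTCH3 protein; score merges spot fluorescence near 667 nm with spot signal to noise.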 The conditions noted are these: higher = more signal.
Test [13] is described as follows: probe aNOTCH2 binding on compound microarray – biochemical, small-molecule microarray, 635/667 nm fluorescence, primary screen (AID 1121).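 Further: score merges feature fluorescence read at 667 nm with its signal to noise.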 The conditions noted are these: higher = more signal.
Test [14] deals with Carbonic anhydrase 2 (Homo sapiens) (UniProt P00918). Description: compounds binding carbonic anhydrase 2 – biochemical, small-molecule microarray, Alexa647-labelled CAII, profiling panel (AID 1122). The conditions noted are these: CAII-A647 binding fluorescence, higher = more signal.
The nature of test [15]: COS7 lysate on small-molecule microarray, probe aHis, 635 nm (AID 1123).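 Further: z-score combines 667nm fluorescence intensity with signal-to-noise per printed compound spot.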 The conditions noted are these: COS7 cell lysate, fluorescence, higher = more signal.
Test [16] can be described thus: probe aLAP1 signal on lysate-treated microarray – cell lysate, small-molecule microarray, COS7 lysate, primary screen (AID 1124).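 Further: lysate comes from COS7 cells expressing LAP1 and is applied at 0.3 µg/mL; score merges spot fluorescence near 667 nm with signal-to-noise over triplicate slides.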 As to conditions: probe aLAP1, fluorescence, higher = more signal.
The subject of the next test is Sam68 (KHDRBS1). Put plainly: compounds binding KHDRBS1 protein – biochemical, small-molecule microarray, 635 nm fluorescence, primary screen (AID 1125).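 Further: score merges 667 nm channel intensity with signal to noise over triplicate slides.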 The conditions noted are these: higher = more signal.
Test [17] deals with Chordin-like protein 2 (CHRDL2). Put plainly: compounds binding chordin-like 2 – biochemical, small-molecule microarray, 635 nm fluorescence, primary screen (AID 1126).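 Further: printed compound slides probed with Chrdl2 protein at 4 µg/mL for 1 h at 4 C; score merges 667 nm emission intensity with signal to noise over three replicate slides.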 As to conditions: fluorescence 635 nm, higher = more signal.
Test [18] deals with Concanavalin-A (Canavalia ensiformis) (UniProt P02866). Put plainly: compounds binding concanavalin A lectin – biochemical, small-molecule microarray, Alexa647 label, 635 nm, artefact control for SMM control protein annotation, primary screen (AID 1127).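 Further: z combines 667 nm emission intensity with signal-to-noise across three replicate slides.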 As to conditions: ConA-A647 binding fluorescence, higher = more signal.

Active and inactive are the calls of the source.

Sequence of Concanavalin-A (Canavalia ensiformis) (P02866 whole entry, looked up): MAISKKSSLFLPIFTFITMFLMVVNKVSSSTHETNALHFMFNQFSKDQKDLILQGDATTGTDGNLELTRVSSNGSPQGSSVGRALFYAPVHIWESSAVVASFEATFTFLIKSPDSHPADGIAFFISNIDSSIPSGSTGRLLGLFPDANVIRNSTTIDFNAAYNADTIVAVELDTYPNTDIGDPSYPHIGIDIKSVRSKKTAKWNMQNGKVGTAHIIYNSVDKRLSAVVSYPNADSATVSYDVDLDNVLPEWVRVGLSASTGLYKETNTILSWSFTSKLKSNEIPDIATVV
Sequence of Left-right determination factor 2 (Homo sapiens) (O00292 whole entry, looked up): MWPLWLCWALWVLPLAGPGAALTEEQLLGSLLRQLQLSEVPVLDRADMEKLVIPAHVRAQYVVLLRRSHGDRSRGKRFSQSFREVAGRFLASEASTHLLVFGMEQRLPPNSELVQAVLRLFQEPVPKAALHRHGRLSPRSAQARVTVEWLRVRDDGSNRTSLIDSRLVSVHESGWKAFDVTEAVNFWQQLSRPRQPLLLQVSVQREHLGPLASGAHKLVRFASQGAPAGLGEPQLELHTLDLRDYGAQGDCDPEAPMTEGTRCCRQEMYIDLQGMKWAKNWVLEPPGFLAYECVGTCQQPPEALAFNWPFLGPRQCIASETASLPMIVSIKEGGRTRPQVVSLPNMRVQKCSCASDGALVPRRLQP
Sequence of Torsin-1A-interacting protein 1 (Homo sapiens) (Q5JTV8 whole entry, looked up): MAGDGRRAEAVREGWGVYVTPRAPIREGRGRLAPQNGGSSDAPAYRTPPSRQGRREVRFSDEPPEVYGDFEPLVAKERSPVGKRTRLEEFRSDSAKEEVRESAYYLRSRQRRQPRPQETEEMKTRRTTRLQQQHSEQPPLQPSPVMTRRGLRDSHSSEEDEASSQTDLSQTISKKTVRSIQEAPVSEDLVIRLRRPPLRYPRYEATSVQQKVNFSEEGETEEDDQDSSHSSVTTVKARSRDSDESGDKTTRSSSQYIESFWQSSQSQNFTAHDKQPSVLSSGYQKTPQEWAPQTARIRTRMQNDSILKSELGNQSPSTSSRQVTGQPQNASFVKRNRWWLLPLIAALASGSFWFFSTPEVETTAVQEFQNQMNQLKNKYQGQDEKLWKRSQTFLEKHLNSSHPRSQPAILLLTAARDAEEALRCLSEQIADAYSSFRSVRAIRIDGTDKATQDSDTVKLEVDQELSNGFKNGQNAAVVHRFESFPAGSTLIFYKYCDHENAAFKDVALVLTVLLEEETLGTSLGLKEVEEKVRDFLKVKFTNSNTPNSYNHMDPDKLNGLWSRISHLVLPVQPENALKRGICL
Sequence of Alpha-bungarotoxin (Bungarus multicinctus) (P60615 whole entry, looked up): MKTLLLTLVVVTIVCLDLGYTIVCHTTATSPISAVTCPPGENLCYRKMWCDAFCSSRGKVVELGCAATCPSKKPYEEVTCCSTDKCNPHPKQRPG
Sequence of Albumin (Bos taurus) (P02769 whole entry, looked up): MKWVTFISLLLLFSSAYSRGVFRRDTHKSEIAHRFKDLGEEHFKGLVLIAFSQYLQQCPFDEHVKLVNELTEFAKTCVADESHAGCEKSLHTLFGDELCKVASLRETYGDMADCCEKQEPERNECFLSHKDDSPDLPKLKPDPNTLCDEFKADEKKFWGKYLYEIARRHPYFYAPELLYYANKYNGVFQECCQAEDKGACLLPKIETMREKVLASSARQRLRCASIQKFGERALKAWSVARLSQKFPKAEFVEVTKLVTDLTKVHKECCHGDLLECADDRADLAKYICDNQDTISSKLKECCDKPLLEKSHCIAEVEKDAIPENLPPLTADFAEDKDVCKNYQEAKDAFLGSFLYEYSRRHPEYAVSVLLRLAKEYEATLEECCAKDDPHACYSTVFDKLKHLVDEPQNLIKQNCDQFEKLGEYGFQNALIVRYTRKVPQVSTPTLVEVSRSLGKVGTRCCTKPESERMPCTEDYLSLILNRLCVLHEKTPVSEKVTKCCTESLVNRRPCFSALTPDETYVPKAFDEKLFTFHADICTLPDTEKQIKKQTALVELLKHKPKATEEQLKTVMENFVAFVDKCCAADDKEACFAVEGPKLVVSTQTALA

As to `C=CCC(OC(C)=O)[C@@H]1[C@@H](N(Cc2cc3ccccc3o2)C(=O)Cc2ccc(OC)cc2)c2cc(OCCCO)ccc2N1C(=O)Cc1ccc2ccccc2c1` (stereo not given in full), the composite z-score in test [1] is -0.687; in [3], -0.487; in test [4] it was -0.197; in test [5], 0.191; in [6] it was -0.0704; in test [7], 0.0815. Moreover, the composite z-score in [8] was -0.0642; in test [9] it was 0.475; in test [10], 0.615; with Albumin (Bos taurus), 0.402; in [12], -0.0391; in [13], -0.0424. The composite z-score was -0.061 in test [14]; 0.491 in test [15]; -0.185 in [16]; -0.235 in the test on Sam68 (KHDRBS1); -0.563 in test [17]; 0.3 in test [18]. For the same compound, in test [2], the z-score is -0.739. Moreover, in test [11], the composite Z-score was -0.374 (inactive).
Take `C=CCC(OC(C)=O)[C@@H]1[C@@H](N(Cc2ccc(-c3ccccc3)cc2)C(=O)c2ccc(-c3ccccc3)cc2)c2cc(OCCCO)ccc2N1C(=O)c1ccc2ccccc2n1` (stereo not given in full): the composite z-score in [1] is 0.0942; in test [3], 0.108; in [4] it was 0.19; in test [5], 0.531; in test [6], -0.184; in test [7] it was -0.214. Moreover, the composite z-score was -0.335 in [8]; 0.276 in test [9]; -0.282 in test [10]; -0.211 with Albumin (Bos taurus); 0.195 in test [12]; -0.12 in test [13]. The composite z-score in test [14] is -0.0785; in test [15], -0.137; in [16], 0.504; in the test with Sam68 (KHDRBS1) it was 0.504; in [17], 0.169; in test [18] it was -0.309. The z-score in test [2] was -0.0356. Further, the composite Z-score in test [11] is -0.314 (inactive).
Regarding `COCCOC(=O)N1C(=O)[C@@]2(c3cc(C#CCNC(N)=O)ccc31)[C@H](C(=O)NC[C@H](O)c1ccccc1)[C@H]1C(=O)O[C@H](c3ccccc3)[C@H](c3ccccc3)N1[C@@H]2c1ccc(OCCO)cc1`, the composite z-score was 1.11 in test [1]; 0.319 in [3]; 0.565 in test [4]; 0.442 in test [5]; -0.0459 in test [6]; 0.13 in [7]. The composite z-score in test [8] is 1.09; in [9], 1.47; in [10], 0.41; with Albumin (Bos taurus), 0.472; in test [12], 0.0018; in [13], -0.2. Further, the composite z-score in test [14] turned out to be 0.355; in test [15] it was 0.245; in test [16], 0.666; in the test on Sam68 (KHDRBS1), 1.26; in test [17] it was 0.285; in test [18], 1.02. This compound also showed a z-score in test [2] of 0.724. Further, the composite Z-score in [11] was -0.102 (inactive).
As to `COC(=O)[C@@]1(Cc2ccc(F)cc2)[C@H]2c3cc(C(=O)N(C)C)n(CCO)c3C[C@H]2CN1C(=O)c1ccccc1`, the composite z-score is -0.0095 in test [1]; -0.388 in test [3]; 0.987 in [4]; 0.322 in [5]; -0.0271 in test [6]; 0.494 in test [7]. For the same compound, the composite z-score is 1.33 in test [8]; 1.47 in test [9]; -0.148 in test [10]; 1.13 in the test with Albumin (Bos taurus); -0.0448 in test [12]; 0.0746 in test [13]. In addition, the composite z-score in test [14] was 0.861; in test [15] it was 1.97; in test [16], 1.21; in the test with Sam68 (KHDRBS1), -0.206; in test [17], -0.437; in [18] it was -0.0249. The compound also gave a z-score in [2] of -0.896. Moreover, in test [11], the composite Z-score was -0.551 (inactive).
Consider `CCCCC=C[C@@H](NC(=O)c1ccc(C(F)(F)F)cc1)c1ccccc1`, for which the composite z-score was -0.297 in [1]; -0.636 in test [3]; -0.0968 in test [4]; 0.382 in test [5]; -0.134 in [6]; 0.0022 in test [7]. Moreover, the composite z-score is 0.278 in [8]; -0.946 in test [9]; -1.07 in [10]; -0.81 in the test with Albumin (Bos taurus); -0.165 in test [12]; -0.125 in test [13]. Moreover, the composite z-score in [14] is -0.273; in test [15], 0.0379; in [16], -0.0554; in the test with Sam68 (KHDRBS1), -0.0265; in test [17], -0.94; in test [18] it was -0.792. Besides, the z-score in test [2] is -0.887. The composite Z-score in test [11] was 0.734 (inactive).

For the origin of these results see PubChem BioAssay.
